Compound activity as filed in PubChem BioAssay.
IL1B secr inh: qHTS for Inhibitors of Inflammasome Signaling: IL-1-beta AlphaLISA Primary Screen; activity change, % at 57.5 µM; THP-1 LPS/ATP IL-1B secretion, AlphaLISA, 16 h; active compounds read low; AID 743279, 2014; hit rate 4.7% among 360,000; in the data active = activity change below about -50%; inconclusive = mostly about -30% to -49%; note: % is set by controls: 0 for no effect and ±100 for the full control effect
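Secreted IL-1B measured by AlphaLISA bead assay after 16 h compound exposure of THP-1 cells; compounds (final up to 57.5 uM) added 1 h before LPS (250 ng/mL) and ATP (1.25 mM) stimulation; lower signal means less secretion.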
TGFb inhibitor: qHTS for Inhibitors of TGF-b | Potency, µM (titrated, usually from 46.1 µM), inactives show at the highest dose activity, negative = inhibition, most hits filed as inhibitors | HepG2 CAGA-GFP TGF-b/SMAD3 reporter, GFP fluorescence, 18 h; TGF-beta stimulated, 500 pg/mL final | hit rate 1.2% among 410,000; note: potency is the fitted concentration of half-maximal effect; % is set by controls: 0 for no effect and ±100 for the full control effect; nearly all actives have a fitted effect of over 65% in size
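HEPG2 CAGA-GFP reporter cells (1000/well, DMEM with 1% FBS) received compounds, then recombinant TGF-beta at 500 pg/mL final for 18 hours at 37 degrees C. Per-cell GFP summed per well was normalised to unstimulated and stimulated DMSO controls before curve fitting.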
HT1080 IDH1KD tx: qHTS for induction of synthetic lethality in tumor cells producing 2HG: qHTS for the HT-1080-IDH1KD cell line | HT-1080 IDH1 knockdown viability, ATP luminescence, 48 h | Potency, µM (doses to about 46.1 µM), without a hit: at the highest dose activity, negative = toxicity, actives largely listed as cytotoxic | hit rate 2% among 360,000 | AID 686971, 2013;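 note: potency is the fitted concentration of half-maximal effect; 0% = DMSO wells and -100% = cell-free medium wells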
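After a 2 h attachment period, IDH1KD HT-1080 cells took pin-transferred compound for 48 h at 37 °C; ATP-based luminescence after 10 min room-temperature reagent incubation reported viability.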
HepG2 tox: qHTS for Inhibitors of TGF-b: Cytotox Counterscreen; HepG2 CAGA-GFP viability, ATP luminescence, 18 h; Potency, µM (doses to about 46.1 µM), without a hit: at the top dose activity change, negative = cytotoxicity, hits mostly cytotoxic; hit rate 0.76% among 410,000; AID 588856, 2011; note: potency is the fitted concentration of half-maximal effect
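CellTiter-Glo luminescence gave cytotoxicity after 18 hours at 37 degrees C. The cells were HepG2 CAGA-GFP in 1% FBS DMEM, stimulated with 500 pg/mL TGF-beta after compound addition. %Activity was normalised to no-cell wells (complete cell-killing) and DMSO (no toxicity), and curves were fitted and classified.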
Giardia killer: Small Molecules that selectively kill Giardia lamblia: qHTS; AID 540267, 2011; activity change, % at 7.66 µM, hits read low; hit rate 0.15% among 340,000; Giardia lamblia trophozoite viability; in the data active = activity change below about -80%; inconclusive = between about -30% and that limit;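 note: parasites exposed to compound for two days anaerobically before the ATP read; % is set by controls: 0 for no effect and ±100 for the full control effect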
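Luminescent ATP signal served as the viability read-out, measured 15-30 min after adding ATP detection reagent to trophozoites that had been incubated with compounds for 48 hrs at 37 deg C anaerobically at 100 cells/well.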
HT1080NT lethal: qHTS for induction of synthetic lethality in tumor cells producing 2HG: qHTS for the HT-1080-NT fibrosarcoma cell line. HT-1080-NT fibrosarcoma viability, CellTiter-Glo ATP luminescence, 48 h. Potency, µM (series often up to 46.1 µM), without a hit: at the highest dose activity, negative = less viability, actives largely listed as cytotoxic. hit rate 1.6% among 360,000;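 note: NT is the 2HG producing partner of a matched IDH1 knockdown line; potency is the fitted concentration of half-maximal effect; 0% = DMSO-treated cells and -100% = media-only wells without cells; nearly all actives have a fitted effect of over 55% in size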
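Luminescent CellTiter-Glo readout after 48 hours of compound exposure at 37 degrees C defined viability of HT-1080-NT cells. Activity was normalized to DMSO wells and cell-free media wells; concentration-response curves were fitted and assigned curve classes.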
Active calls of the source: *; ? = inconclusive; / = no result given. Compounds with a hit are over-represented: about 6.5% of the library has one in this group of screens. Unless noted, calls come from the whole dose curve; as a rule, active = well fitted curve in the direction sought with a large enough effect; inconclusive = small, poorly fitted or top-dose-only effect, or another doubt; inactive = no such curve, though single readings can be large; an effect the other way counts as inactive or inconclusive.

SMILES	IL1B secr inh	TGFb inhibitor	HT1080 IDH1KD tx	HepG2 tox	Giardia killer	HT1080NT lethal
Cc1ccc(C(=O)NCCN(C)C)c(C)c1	12	-7%	9%	-2%	-2	6%
COc1ccc(NC(=O)c2cc(C(C)=O)n3ccccc23)cc1Cl	/	-6%	/	-30%	/	/
O=C(CN(C1CCCCC1)S(=O)(=O)c1ccccc1)N1CCCC1	3	-2%	11%	7%	-1	8%
Cc1ccc(C(=O)Oc2ccc(Cl)c3cccnc23)cc1[N+](=O)[O-]	-16	11µM*	-20%	-44%	-10	-1%
COc1cccc(-c2oc3ccc(C)cc3c(=O)c2O)c1	/	8.9µM*	/	-30%	/	/
Cc1cccc(-n2c(C)n[nH]c2=S)c1C	0	-6%	2%	-3%	-19	9%
CCOC(=O)N/N=C/c1c(C)nn(-c2cccc(C(F)(F)F)c2)c1Cl	-4	-31%	2.3µM*	-41%	-21	3.3µM*
Cn1c(Oc2ccc(Cl)cc2)c(C=O)c2ccccc21	-95*	?	?	-44%	15	?
Cc1ccccc1OCC(=O)OCC(=O)Nc1ccc(S(N)(=O)=O)cc1	34	2%	-1%	-3%	-21	5%
OC(CNCc1ccccc1F)(c1ccc(F)cc1)c1ccc(F)cc1	-80*	0%	-27%	7%	13	-25%
CCOC(=O)C1=Nc2ccccc2C1=[N+]=[N-]	-71*	?	?	4%	?	-25%
CCOC(=O)c1c(C)oc2c(F)c(F)c(F)c(F)c2c1=O	-121*	-25%	?	-6%	6	?
CC(O)(C#CCN1CCCCC1)c1ccccc1 (configuration not stated)	-2	-26%	3%	-16%	12	-2%
CC(C)C(C(=O)Nc1ccncc1)c1ccc(Cl)cc1 (configuration not stated)	27	?	?	-42%	8	-17%
O=C(CC1C(=O)NCCN1C(=O)Nc1ccccc1)Nc1cccc(Cl)c1 (configuration not stated)	-5	-4%	-3%	-7%	4	-5%
O=C(O)c1c(-c2ccccc2)oc2ccc(O)cc12	23	-1%	0%	-9%	-19	8%
COc1ccccc1-c1nnc(NC(=O)Cc2ccccc2)o1	-5	-2%	3%	-21%	20	0%
Cc1ccc(NC(=O)CSc2nc(C)c(Cc3ccccc3)c(=O)[nH]2)cc1C	12	8.9µM*	6%	-21%	-12	1%
COc1cc(C(=O)/C=C/c2cccnc2)c([N+](=O)[O-])cc1OC	-100*	?	?	-93%	-90*	?
CCOC(=O)C1=C[C@@H](C)N(S(=O)(=O)c2ccc(C)cc2)[C@H]1c1ccccc1	1	?	-7%	-16%	/	-3%
CCN(CC)CCNC(=O)c1ccc(NC(=O)c2cn(-c3ccccc3)nc2-c2cccs2)cc1	?	?	?	11µM*	11	?
O=C(Cn1nnc(-c2ccccc2Cl)n1)N1CCCCC1	2	-14%	22%	0%	36	17%
Cc1cc(C)c(S(=O)(=O)N2CCN(C(=O)CCn3nc(C)c(C)c3C)CC2)c(C)c1	-84*	10%	-9%	24%	20	-14%
O=C(C[n+]1cc(Br)cc2ccccc21)c1ccc(Cl)cc1	-9	?	?	3%	-2	-29%
COc1cccc(NC(=O)Nc2nc(SC)ns2)c1	-98*	?	?	-42%	-12	?
SMILES	IL1B secr inh	TGFb inhibitor	HT1080 IDH1KD tx	HepG2 tox	Giardia killer	HT1080NT lethal
CN(C(=O)COn1nnc2ccc(S(=O)(=O)N3CCOCC3)cc21)c1ccccc1	-1	29%	4%	13%	-1	2%
COC(=O)c1ccc2nc(-c3cccc(Br)c3)c(Cc3ccccc3OC)n2c1	0	/	12µM*	/	/	10%
CCCNC(=O)CN1C(=O)NC(CC)(c2ccc(F)cc2)C1=O (configuration not stated)	20	6%	8%	1%	6	24%
CCOc1ccc(-c2nonc2NC(=O)c2oc3cc(Br)ccc3c2C)cc1	/	7.1µM*	/	-30%	/	/
O=C(CNC(=S)N(Cc1ccccc1)Cc1ccccc1F)NCCc1ccc(Cl)cc1	/	?	16µM*	-31%	-3	16µM*
CCOc1ccccc1Oc1cn[nH]c1-c1ccc(O)cc1O	11	0%	-1%	0%	-13	-21%
COc1cccc(-c2cc(C(=O)Nc3cc(C)n(Cc4ccc(Cl)cc4)n3)no2)c1	?	1%	-28%	-42%	1	?
Cc1ccc2sc(C)[n+](CCO)c2c1	-71*	8%	-21%	1%	-23	-3%
O=C(Cn1nc(-c2ccccc2)ccc1=O)Nc1ccc(N2CCN(C(=O)c3cccs3)CC2)cc1	-57*	-27%	-11%	12%	-16	-7%
CC[C@@H]1CC=C[C@H]2[C@H]1C(=O)N(Cc1ccccc1)[C@H]2c1ccoc1	-107*	13µM*	?	-33%	24	?
O=C(Nc1ccccn1)c1cccc(S(=O)(=O)N2CCc3ccccc3C2)c1	-56*	-16%	-10%	0%	5	-14%
CCN1C(=S)N[C@@H](c2cccc(F)c2)C(C(=O)OC)=C1C	2	-5%	12%	-14%	-15	9%
CCC(C)Sc1cc(-c2nc3ccccn3c2NC2CCCCC2)ccc1OC (configuration not stated)	-91*	?	18µM*	-117%	-7	26µM*
